According to PubChem BioAssay (NCI):
This is part of a sample that, as a whole, favours compounds with a hit. Of some 79,000 tested, about 15% had one in any assay. The source made the active and inactive calls. Cut-off read from the data, not from the text of the source: active = growth inhibition above about 70%; inactive = the rest.

Key:
[1] = NCI Yeast Anticancer Drug Screen. Data for the rad52 strain (AID 147);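 note: 0% = growth of vehicle-treated control cultures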; conditions: S. cerevisiae rad52 mutant growth inhibition, hits give high values
Outline: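 Screen used a yeast mutant impaired in DNA repair. After compound exposure, growth was measured. Values reflect inhibition compared with vehicle-treated cells.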

[2] = NCI Yeast Anticancer Drug Screen. Data for the wt1 strain (AID 149);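 note: 0% = growth of vehicle-treated wt1 cultures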; conditions: S. cerevisiae wt1 strain (SPY 50644) growth inhibition, hits give high values
Outline: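 The wt1 strain was treated with compounds, and growth was compared with vehicle-treated cultures to give inhibition.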

[3] = NCI Yeast Anticancer Drug Screen. Data for the rad50EPP+ strain (AID 151);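 note: 0% = growth of vehicle-treated control cultures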; conditions: S. cerevisiae rad50 mutant strain, hits give high values
Outline: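 Exposing the rad50EPP+ strain to each compound, growth was compared with vehicle-only cultures to give inhibition.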

[4] = NCI Yeast Anticancer Drug Screen. Data for the mgt1 strain (AID 153); conditions: S. cerevisiae mgt1 mutant growth inhibition, hits give high values
Outline: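 Genetically defined yeast (mgt1) treated with compound; inhibition of growth expressed against vehicle-treated controls.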

[5] = NCI Yeast Anticancer Drug Screen. Data for the rad50 strain (AID 155);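 note: 0% = growth of vehicle-only cultures of the same strain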; conditions: S. cerevisiae rad50 strain growth inhibition, hits give high values
Outline: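 Cells are treated with compound, grown, and their growth is then scored against vehicle-only cultures of the same repair-deficient yeast strain.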

[6] = NCI Yeast Anticancer Drug Screen. Data for the mec2-1 strain (AID 157); conditions: S. cerevisiae mec2-1 strain, hits give high values
Outline: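 Readout is yeast growth inhibition, normalised to vehicle-treated controls, in the mec2-1 strain exposed to compound.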

[7] = NCI Yeast Anticancer Drug Screen. Data for the rad14 strain (AID 159);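 note: 0% = growth of vehicle-treated control cultures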; conditions: S. cerevisiae rad14 strain growth inhibition, hits give high values
Outline: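 Readout: yeast growth inhibition, referenced to vehicle-only cultures. Strain bears a defined alteration in DNA damage repair.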

[8] = NCI Yeast Anticancer Drug Screen. Data for the sgs1 mgt1 strain (AID 161);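 note: 0% = growth of cultures given vehicle only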; conditions: S. cerevisiae sgs1 mgt1 strain, hits give high values
Outline: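 Compounds are added to genetically altered yeast, and growth is compared with cultures given vehicle alone to give percent inhibition.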

[9] = NCI Yeast Anticancer Drug Screen. Data for the CLN2oe strain (AID 163);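 note: 0% = growth of vehicle-only control cultures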; conditions: S. cerevisiae CLN2oe strain, hits give high values
Outline: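 Values reflect how much compound exposure reduced yeast growth, referenced to vehicle-exposed cells. Assay organism is a strain with a defined genetic change affecting cell-cycle control.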

[10] = NCI Yeast Anticancer Drug Screen. Data for the bub3 strain (AID 167); conditions: S. cerevisiae bub3 mutant strain, hits give high values
Outline: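 Part of a panel of yeast mutants defective in DNA damage repair or cell cycle regulation. Each strain is grown with compound, and inhibition is calculated relative to solvent-treated cultures.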

[11] = NCI Yeast Anticancer Drug Screen. Data for the wt2 strain (AID 169);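 note: 0% = growth of vehicle-treated yeast cultures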; conditions: S. cerevisiae wt2 strain growth inhibition, hits give high values
Outline: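 Values express reduction in yeast growth under compound treatment, referenced to vehicle-treated cells.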

[12] = NCI Yeast Anticancer Drug Screen. Data for the mlh1 strain (AID 171);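 note: 0% = growth of vehicle-treated control cultures of the same strain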; conditions: S. cerevisiae mlh1 strain growth inhibition, hits give high values
Outline: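 Steps: expose the defined-mutant yeast strain to compound; expose a parallel culture to vehicle; measure growth; express compound effect as inhibition relative to the vehicle culture.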

[13] = NCI Yeast Anticancer Drug Screen. Data for the sgs1 strain (AID 173);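 note: 0% = growth of vehicle-only control cultures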; conditions: S. cerevisiae sgs1 mutant, hits give high values
Outline: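 Treat defined-mutant yeast with compound; measure growth; calculate inhibition relative to vehicle-treated cells.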

[14] = NCI Yeast Anticancer Drug Screen. Data for the mlh1 rad18 strain (AID 175); conditions: S. cerevisiae mlh1 rad18 strain growth inhibition, hits give high values
Outline: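 Test agents were incubated with a yeast strain of defined genotype (DNA damage repair defect). Inhibition of growth was derived by comparison with vehicle-exposed cultures.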

[15] = NCI Yeast Anticancer Drug Screen. Data for the rad18 strain (AID 177); conditions: S. cerevisiae rad18 mutant growth inhibition, hits give high values
Outline: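 A genetically defined yeast mutant impaired in DNA damage repair was treated with test compounds, then its growth was measured against cultures receiving vehicle alone.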

[16] = at 5.0 µM (retest, dose inferred, filed as 0.5)
[17] = at 50.0 µM (retest, dose inferred, filed as 5.0)

Measured: growth inhibition

C[n+]1c(-c2ccc(/C=N/NC(=O)c3ccc(C(=O)N/N=C/c4ccc(-c5cn6ccccc6[n+]5C)cc4)cc3)cc2)cn2ccccc21
inactive: [1]; at 1.2 µM 5% | [1]; at 3.7 µM 14% | [1]; at 11.0 µM 29% | [1]; at 33.0 µM 54% | [1]; at 100.0 µM 60% | [2]; at 1.2 µM 9% | [2]; at 3.7 µM 16% | [2]; at 11.0 µM 26% | [2]; at 33.0 µM 25% | [2]; at 100.0 µM 25% | [3]; at 1.2 µM 69% | [4]; at 1.2 µM 13% | [4]; at 3.7 µM 22% | [4]; at 11.0 µM 42% | [5]; at 1.2 µM 6% | [5]; at 3.7 µM 10% | [5]; [16] 15% | [5]; at 11.0 µM 16% | [5]; at 33.0 µM 55% | [6]; at 1.2 µM 7% | [6]; at 3.7 µM 13% | [6]; [16] -7% | [6]; at 11.0 µM 23% | [6]; at 33.0 µM 41% | [6]; [17] 63% | [6]; at 50.0 µM 49.4% | [7]; at 1.2 µM -1% | [7]; at 3.7 µM 3% | [7]; at 11.0 µM 15% | [7]; at 33.0 µM 66% | [7]; at 100.0 µM 60% | [8]; [16] 24% | [8]; [17] 62% | [9]; at 1.2 µM -2% | [9]; at 3.7 µM 0% | [9]; at 11.0 µM 13% | [9]; at 33.0 µM 30% | [9]; at 100.0 µM 38% | [10]; at 1.2 µM -5% | [10]; at 3.7 µM 2% | [10]; [16] -1% | [10]; at 11.0 µM 13% | [10]; at 50.0 µM 69.7% | [11]; at 1.2 µM 13% | [11]; at 3.7 µM 27% | [11]; at 11.0 µM 63% | [12]; at 1.2 µM 3% | [12]; at 3.7 µM 11% | [12]; at 11.0 µM 37% | [12]; at 33.0 µM 69% | [13]; at 1.2 µM 11% | [13]; at 3.7 µM 22% | [13]; at 11.0 µM 44% | [14]; [16] 50% | [15]; at 1.2 µM 10% | [15]; at 3.7 µM 17% | [15]; at 11.0 µM 55% | [15]; at 33.0 µM 55%
active: [3]; at 3.7 µM 86% | [3]; at 11.0 µM 94% | [3]; at 33.0 µM 94% | [3]; at 100.0 µM 94% | [4]; at 33.0 µM 84% | [4]; at 100.0 µM 71% | [5]; [17] 92% | [5]; at 50.0 µM 81.2% | [5]; at 100.0 µM 79% | [6]; at 100.0 µM 76% | [8]; at 50.0 µM 70.7% | [10]; at 33.0 µM 70% | [10]; [17] 91% | [10]; at 100.0 µM 76% | [11]; at 33.0 µM 88% | [11]; at 100.0 µM 82% | [12]; at 100.0 µM 84% | [13]; at 33.0 µM 74% | [13]; at 100.0 µM 81% | [14]; [17] 96% | [14]; at 50.0 µM 92% | [15]; at 100.0 µM 70%

O=C(C(Cl)=C(N1CCCCC1)N1CCCCC1)C(Cl)Cl
active: [5]; [17] 99% | [6]; [17] 99% | [6]; at 50.0 µM 70.7% | [8]; [17] 99% | [8]; at 50.0 µM 85.2% | [10]; [17] 99% | [14]; [17] 99% | [14]; at 50.0 µM 81.3%
inactive: [1]; at 1.2 µM 2% | [1]; at 3.7 µM 6% | [1]; at 11.0 µM 5% | [1]; at 33.0 µM 3% | [1]; at 100.0 µM 2% | [2]; at 1.2 µM -2% | [2]; at 3.7 µM 0% | [2]; at 11.0 µM -1% | [2]; at 33.0 µM -1% | [2]; at 100.0 µM 1% | [3]; at 1.2 µM 1% | [3]; at 3.7 µM 1% | [3]; at 11.0 µM 3% | [3]; at 33.0 µM 3% | [3]; at 100.0 µM 5% | [4]; at 1.2 µM -3% | [4]; at 3.7 µM -1% | [4]; at 11.0 µM -4% | [4]; at 33.0 µM -3% | [4]; at 100.0 µM 2% | [5]; at 1.2 µM 3% | [5]; at 3.7 µM 6% | [5]; [16] 69% | [5]; at 11.0 µM -2% | [5]; at 33.0 µM 5% | [5]; at 50.0 µM 64.4% | [5]; at 100.0 µM 3% | [6]; at 1.2 µM 2% | [6]; at 3.7 µM -2% | [6]; [16] 11% | [6]; at 11.0 µM -3% | [6]; at 33.0 µM -6% | [6]; at 100.0 µM -2% | [7]; at 1.2 µM -3% | [7]; at 3.7 µM -1% | [7]; at 11.0 µM 3% | [7]; at 33.0 µM -2% | [7]; at 100.0 µM -1% | [8]; [16] -6% | [9]; at 1.2 µM 2% | [9]; at 3.7 µM 4% | [9]; at 11.0 µM 3% | [9]; at 33.0 µM 1% | [9]; at 100.0 µM 9% | [10]; at 1.2 µM -5% | [10]; at 3.7 µM 2% | [10]; [16] -5% | [10]; at 11.0 µM 9% | [10]; at 33.0 µM 4% | [10]; at 50.0 µM 68.1% | [10]; at 100.0 µM 2% | [11]; at 1.2 µM -1% | [11]; at 3.7 µM 1% | [11]; at 11.0 µM 2% | [11]; at 33.0 µM 2% | [11]; at 100.0 µM 2% | [12]; at 1.2 µM -2% | [12]; at 3.7 µM -4% | [12]; at 11.0 µM 2% | [12]; at 33.0 µM 0% | [12]; at 100.0 µM 1% | [13]; at 1.2 µM -50% | [13]; at 3.7 µM -3% | [13]; at 11.0 µM -2% | [13]; at 33.0 µM -4% | [13]; at 100.0 µM -1% | [14]; [16] 48% | [15]; at 1.2 µM -2% | [15]; at 3.7 µM 1% | [15]; at 11.0 µM -2% | [15]; at 33.0 µM -15% | [15]; at 100.0 µM -1%
